Screens: PubChem, National Center for Advancing Translational Sciences (NCATS)
Shown are actives, neighbours in structure and some others; about 18% of the full set was active somewhere.
TGFb inhibitor: qHTS for Inhibitors of TGF-b. HepG2 CAGA-GFP TGF-b/SMAD3 reporter, GFP fluorescence, 18 h; TGF-beta stimulated, 500 pg/mL final. Potency, µM (titrated, usually from 46.1 µM), inactives show at the highest dose activity, negative = inhibition, actives largely listed as inhibitors. 410,000 tested, 1.2% active. AID 588855, 2011; further: potency means the concentration at half of the fitted maximal effect; on the % scale 0 is the no-effect control and ±100 the full control effect; nearly all actives have a fitted effect of over 65% in size
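Inhibition of TGF-beta-driven CAGA-GFP reporter expression in HEPG2 cells is measured by cellular GFP fluorescence after 18 h stimulation with 500 pg/mL recombinant TGF-beta in 1% FBS medium at 37 degrees C.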
HepG2 viability: qHTS for Inhibitors of TGF-b: Cytotox Counterscreen; HepG2 CAGA-GFP viability, ATP luminescence, 18 h; Potency, µM (top dose mostly 46.1 µM), inactives show at the top dose activity change, negative = cytotoxicity, actives largely listed as cytotoxic; 410,000 tested, 0.76% active; AID 588856, 2011; further: potency means the concentration at half of the fitted maximal effect
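HepG2 CAGA-GFP cells (1000/well, DMEM with 1% FBS) received compound, then TGF-beta at 500 pg/mL final, and were incubated 18 hours at 37 degrees C. Viability was read by CellTiter-Glo luminescence. Media-only wells were set as complete cell-killing and DMSO as no toxicity.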
IL-1B inflam inh: qHTS for Inhibitors of Inflammasome Signaling: IL-1-beta AlphaLISA Primary Screen. THP-1 LPS/ATP IL-1B secretion, AlphaLISA, 16 h; active compounds read low. activity change, % at 57.5 µM. 360,000 tested, 4.7% active; in the data active means activity change below about -50%; inconclusive means mostly about -30% to -49%; further: on the % scale 0 is the no-effect control and ±100 the full control effect
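Secreted IL-1B measured by AlphaLISA bead assay after 16 h compound exposure of THP-1 cells; compounds (final up to 57.5 uM) added 1 h before LPS (250 ng/mL) and ATP (1.25 mM) stimulation; lower signal means less secretion.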
TDP1 inh: qHTS Assay for Inhibitors of Tyrosyl-DNA Phosphodiesterase (TDP1). recombinant TDP1, AlphaScreen DNA substrate cleavage. 350,000 tested, 0.28% active. Tyrosyl-DNA phosphodiesterase 1 (Homo sapiens), Q9NUW8. Potency, µM (highest dose often 130 µM), without a hit: at the highest dose activity change, negative = inhibition, most hits filed as inhibitors; further: potency means the concentration at half of the fitted maximal effect; on the % scale 0 is the no-effect control and ±100 the full control effect; nearly all actives have a fitted effect of over 40% in size
Target sequence (Q9NUW8 whole entry, looked up): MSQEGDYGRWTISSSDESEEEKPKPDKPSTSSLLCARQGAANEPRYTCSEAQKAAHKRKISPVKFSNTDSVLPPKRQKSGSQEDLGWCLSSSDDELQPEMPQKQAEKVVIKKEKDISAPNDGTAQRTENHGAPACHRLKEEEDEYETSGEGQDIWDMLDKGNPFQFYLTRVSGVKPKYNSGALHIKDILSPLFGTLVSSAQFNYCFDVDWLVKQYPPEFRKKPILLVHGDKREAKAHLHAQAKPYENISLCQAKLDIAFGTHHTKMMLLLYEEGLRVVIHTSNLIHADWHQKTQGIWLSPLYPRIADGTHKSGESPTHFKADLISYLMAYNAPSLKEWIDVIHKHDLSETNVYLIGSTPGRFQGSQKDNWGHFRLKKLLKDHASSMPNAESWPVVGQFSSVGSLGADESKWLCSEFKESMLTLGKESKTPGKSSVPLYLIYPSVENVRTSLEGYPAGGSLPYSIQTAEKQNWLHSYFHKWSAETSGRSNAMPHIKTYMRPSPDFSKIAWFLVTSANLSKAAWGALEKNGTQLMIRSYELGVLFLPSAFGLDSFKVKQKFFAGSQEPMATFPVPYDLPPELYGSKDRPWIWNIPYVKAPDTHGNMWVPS
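Here, a 5' biotin and 3' phosphotyrosine-FITC DNA oligonucleotide reports Tdp1 activity: intact substrate bridges AlphaScreen beads, while cleavage leaves a 3' phosphate and drops signal. All incubations at room temperature.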
DT40 TDP1 no CPT: qHTS for Inhibitors of human tyrosyl-DNA phosphodiesterase 1 (TDP1): qHTS in cells in absence of CPT. DT40 Tdp1-/- hTDP1 cells, no CPT, ATP luminescence, 48 h. Potency, µM (top dose mostly 46.2 µM), for inactives: at the highest dose activity change, negative = growth inhibition, most hits filed as inhibitors. 420,000 tested, 15% active; further: potency means the concentration at half of the fitted maximal effect; on the % scale 0 is the no-effect control and ±100 the full control effect; nearly all actives have a fitted effect of over 55% in size
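Seeded 400 DT40-hTDP1 cells/well (vehicle DMSO, no 20 nM CPT); pinned compounds; ≥48 hr at 37 °C; CellTiter-Glo luminescence as viability measure.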
DT40 TDP1 CPT: qHTS for Inhibitors of human tyrosyl-DNA phosphodiesterase 1 (TDP1): qHTS in cells in presence of CPT | 420,000 tested, 12% active | AID 686979, 2013 | chicken DT40 Tdp1-/-;hTDP1 cells + 20 nM CPT, ATP luminescence, 48 h | Potency, µM (series often up to 46.2 µM), for inactives: at the highest dose activity change, negative = growth inhibition, hits mostly inhibitors; further: potency means the concentration at half of the fitted maximal effect; on the % scale 0 is the no-effect control and ±100 the full control effect; nearly all actives have a fitted effect of over 55% in size
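Chicken DT40 Tdp1-/- cells complemented with human TDP1, 400 cells/well, exposed to compounds plus 20 nM camptothecin for at least 48 h at 37 C; viability read as ATP content by CellTiter-Glo luminescence.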
An asterisk follows results filed as active; [ ] = dose if it differs, or a comment. Unless noted, the call rests on the fitted dose curve; in most records, active means well fitted curve in the direction sought with a large enough effect; inconclusive means small, poorly fitted or top-dose-only effect, or another doubt; inactive means no such curve, though single readings can be large; an effect the other way counts as inactive or inconclusive.

What do the screens show for `Cc1cc(N/N=C/c2ccccc2)nc(N)n1`?
TGFb inhibitor: 2%; HepG2 viability: -35%; IL-1B inflam inh: 0; DT40 TDP1 no CPT: 22%; DT40 TDP1 CPT: 0%

What do the screens show for `Cc1ccccc1Oc1ccc2c(c1)[C@@H]1C[C@H](N(C)C(=O)Nc3cc(Cl)cc(Cl)c3)[C@H]([C@H](C)O)C(=O)N1CC2`?
TGFb inhibitor: -25%; HepG2 viability: -58%; IL-1B inflam inh: inconclusive; DT40 TDP1 no CPT: 18µM*; DT40 TDP1 CPT: inconclusive

What do the screens show for `O=C(O)CSc1nnc(CSc2nc3ccccc3s2)n1-c1ccccc1`?
TGFb inhibitor: -2%; HepG2 viability: -20%; IL-1B inflam inh: 0; TDP1 inh: -2%; DT40 TDP1 no CPT: -10%; DT40 TDP1 CPT: -11%

How did Cn1c(CN2CCCCC2)nc2cc(NC(=O)c3ccccc3)ccc21 do in these assays?
TGFb inhibitor: -26%; HepG2 viability: 0%; IL-1B inflam inh: 0; TDP1 inh: 5%; DT40 TDP1 no CPT: -25%; DT40 TDP1 CPT: inconclusive

Results for O=C(Nc1c(C(=O)Nc2cccc(F)c2)oc2ccccc12)c1cc2ccccc2o1 ?
TGFb inhibitor: 10%; HepG2 viability: 3%; TDP1 inh: 1%; DT40 TDP1 no CPT: 15µM*; DT40 TDP1 CPT: 18µM*

Results for CCCC(=O)N(c1ccc2oc(C)c(C(C)=O)c2c1)S(=O)(=O)c1ccc(CC)cc1 ?
TGFb inhibitor: -13%; HepG2 viability: -32%; TDP1 inh: -3%

How did COc1cccc(CNC(=O)C(Cc2ccccc2)NS(=O)(=O)c2ccc3c(c2)oc(=O)n3C)c1 (stereo not drawn) do in these assays?
TGFb inhibitor: 0%; HepG2 viability: -13%; TDP1 inh: 6%; DT40 TDP1 no CPT: inconclusive; DT40 TDP1 CPT: inconclusive

How did COc1cc(OC)cc(-c2c(-c3ccc(F)cc3)c3cc(-c4cnc(OC)nc4)ccc3n2C)c1 do in these assays?
TGFb inhibitor: -6%; HepG2 viability: -2%; IL-1B inflam inh: 6; TDP1 inh: 1%; DT40 TDP1 no CPT: 13µM*; DT40 TDP1 CPT: 16µM*

What do the screens show for `COC(=O)[C@]1(C)CCC[C@]2(C)c3ccc(C(C)C)cc3C(=O)CC12` (stereo partly drawn)?
TDP1 inh: -6%[56.1 µM]; DT40 TDP1 no CPT: 23µM*; DT40 TDP1 CPT: inconclusive

Results for COc1ccccc1Cc1c(-c2cccc(Cl)c2)nc2ccc(Cl)cn12 ?
TGFb inhibitor: inconclusive; HepG2 viability: -23%; IL-1B inflam inh: 2; DT40 TDP1 no CPT: 18µM*; DT40 TDP1 CPT: 23µM*

What do the screens show for `CCOc1ccc(C(=O)NCC(=O)NCC(c2ccc(OC)cc2)N2CCCC2)cc1` (stereo not drawn)?
TGFb inhibitor: 21%; HepG2 viability: -3%; IL-1B inflam inh: -23; DT40 TDP1 no CPT: 5%; DT40 TDP1 CPT: -4%

Results for CC(C)(C)c1ccc(OCCC(=O)OCC(=O)Nc2cccnc2Cl)cc1 ?
TGFb inhibitor: 25%; HepG2 viability: 9%; IL-1B inflam inh: -10; DT40 TDP1 no CPT: 16µM*; DT40 TDP1 CPT: inconclusive

Results for Cc1nn(C)c(C)c1Nc1ccc(N2C(=O)C3C4C=CC(C4)C3C2=O)cc1[N+](=O)[O-] (stereo not drawn) ?
TGFb inhibitor: -2%; HepG2 viability: -97%; IL-1B inflam inh: 44; TDP1 inh: 3%; DT40 TDP1 no CPT: 23µM*; DT40 TDP1 CPT: inconclusive

What do the screens show for `COc1cccc(-c2nnc(-c3ccco3)o2)c1`?
TGFb inhibitor: -1%; HepG2 viability: -16%; IL-1B inflam inh: 5; TDP1 inh: 5%; DT40 TDP1 no CPT: 29µM*; DT40 TDP1 CPT: inconclusive

How did COc1cccc(C2c3c(ncn(-c4ccc(C(C)(C)C)cc4)c3=N)Oc3ccc4ccccc4c32)c1 (stereo not drawn) do in these assays?
TDP1 inh: 4%

Results for CCN(CC)C(=O)c1ccc(Nc2nnc(-c3ccc(C)c(S(=O)(=O)NC)c3)c3ccccc23)cc1 ?
TGFb inhibitor: 11µM*; HepG2 viability: -82%; TDP1 inh: -9%[12.3 µM]; DT40 TDP1 no CPT: 21µM*; DT40 TDP1 CPT: 26µM*

What do the screens show for `NNc1nc(-c2ccccc2)nc2sc3c(c12)CCCC3`?
TGFb inhibitor: -18%; HepG2 viability: 0%; IL-1B inflam inh: -15; TDP1 inh: -1%; DT40 TDP1 no CPT: 21µM*; DT40 TDP1 CPT: inconclusive

What do the screens show for `CCc1nc2ccc(C(=O)N3CCCC(C(N)=O)C3)cn2c1N(C)Cc1ccc(OC)cc1` (stereo not drawn)?
TGFb inhibitor: -3%; HepG2 viability: -7%; IL-1B inflam inh: 18; DT40 TDP1 no CPT: -20%; DT40 TDP1 CPT: -26%

What do the screens show for `COc1ccc(Cn2nnc(C(=O)Nc3ccc4c(c3)OCCO4)c2N)cc1Br`?
TGFb inhibitor: -14%; HepG2 viability: -25%; IL-1B inflam inh: 0; TDP1 inh: -2%; DT40 TDP1 no CPT: 2.6µM*; DT40 TDP1 CPT: 18µM*

Results for CCOC(=O)C[C@H]1c2cc(F)ccc2S(=O)(=O)N1Cc1ccc(OC)cc1 ?
TGFb inhibitor: inconclusive; HepG2 viability: -1%; IL-1B inflam inh: 39; DT40 TDP1 no CPT: inconclusive; DT40 TDP1 CPT: inconclusive

What do the screens show for `CCC1CCCCN1S(=O)(=O)c1ccc(S(=O)(=O)N(Cc2ccccn2)CC2CCCO2)cc1` (stereo not drawn)?
TGFb inhibitor: 0%; HepG2 viability: -1%; IL-1B inflam inh: -1; TDP1 inh: 2%; DT40 TDP1 no CPT: 23µM*; DT40 TDP1 CPT: 23µM*

How did COC(=O)c1ccc(NC(=S)NC2CC3CCC2C3)cc1 (stereo not drawn) do in these assays?
TGFb inhibitor: inconclusive; HepG2 viability: -13%; IL-1B inflam inh: 3; TDP1 inh: -1%; DT40 TDP1 no CPT: 21µM*; DT40 TDP1 CPT: 18µM*

What do the screens show for `CNS(=O)(=O)c1cc(-c2nnc(Nc3ccc(NC(C)=O)cc3)c3ccccc23)ccc1C`?
TGFb inhibitor: inconclusive; HepG2 viability: 13%; IL-1B inflam inh: inconclusive; DT40 TDP1 no CPT: 18µM*; DT40 TDP1 CPT: 16µM*
